20 compounds from PubChem BioAssay can be followed below.

Assay [1] is described as follows: antimalarial activity against Dd2 strain (AID 2302;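 active = growth inhibition above 50% at the single 2 µM test dose, taken to imply half-maximal potency below 2 µM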;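 note: 0% = DMSO untreated growth and 100% = chloroquine plus artemisinin killed control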). To be noted: P. falciparum Dd2 in RBCs, LDH growth readout, 72 h; at 2 µM; active compounds read high.
Assay [2] is described as follows: HepG2 cytotoxicity, primary screen, cytotoxicity control for P. falciparum antimalarial project, cell-based, ATP luminescence (AID 2303;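 active = inhibition above 50%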;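 note: 0% = DMSO wells and 100% = digitonin-killed cells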). To be noted: HepG2 viability, 24-48 h, at 10 µM, active compounds read high.
Assay [3] has as its target L-lactate dehydrogenase (Plasmodium falciparum (isolate CDC / Honduras)) (UniProt Q27743). In words: PfLDH activity inhibition – cell lysate, 3D7 strain, counter-screen for P. falciparum growth inhibition project (AID 2304).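 Note: 0% = vehicle and 100% = reference inhibitor.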 As to conditions: P. falciparum 3D7 crude extract, LDH APAD/NBT absorbance; at 2 µM; active compounds read high.
Assay [4] can be described thus: inhibition of 3D7 malaria parasite growth – strain 3D7 (AID 2306).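 Note: 0% = DMSO wells and 100% = chloroquine plus artemisinin control wells.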 To be noted: P. falciparum 3D7 erythrocytic growth, LDH absorbance, 72 h; at 2 µM; active compounds read high.
Assay [5] deals with Calcium-dependent protein kinase 1 (Plasmodium falciparum (isolate 3D7)) (UniProt P62344). Nature of the assay: PfCDPK1 kinase inhibitors, biochemical, TCAMS library (AID 1159585; cut-off not given, nearly all actives have IC50 up to about 0.98 µM;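 note: inhibitors leave more ATP so luminescence rises with inhibition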). To be noted: recombinant PfCDPK1, Kinase-Glo ATP depletion luminescence.
Assay [6] addresses Plasmodium falciparum protein kinase 6 (PK6, PF3D7_1337100) (UniProt Q8IDW1). In words: PfPK6 kinase inhibitors, biochemical, TCAMS library (AID 1159586). As to conditions: recombinant PfPK6, Kinase-Glo ATP depletion luminescence. On the technique in general: Kinase-Glo reads ATP consumption through a luciferase reaction.
In assay [7] the target is Protein kinase 7 (PK7), Plasmodium falciparum 3D7 (PF3D7_0213400) (UniProt Q7YTF7). Nature of the assay: inhibition of Plasmodium PK7 catalytic activity – biochemical, TCAMS antimalarial set, Kinase-Glo luminescence (AID 1159587). As to conditions: recombinant PfPK7, Kinase-Glo ATP depletion luminescence.
For assay [8], the target named is Calcium-dependent protein kinase 4 (Plasmodium falciparum (isolate 3D7)) (UniProt Q8IBS5). Nature of the assay: PfCDPK4 kinase inhibitors, biochemical, TCAMS library (AID 1159588; cut-off not given, nearly all actives have IC50 up to about 0.91 µM). To be noted: recombinant PfCDPK4, Kinase-Glo ATP depletion luminescence.

A number with no mark means an inactive call. For some of these results: Results with a measured potency or affinity are listed apart. The source made the active and inactive calls. Unless noted, the rule behind the calls is not given here.

Chain of Protein kinase 7 (PK7), Plasmodium falciparum 3D7 (PF3D7_0213400) (Q7YTF7 1-343): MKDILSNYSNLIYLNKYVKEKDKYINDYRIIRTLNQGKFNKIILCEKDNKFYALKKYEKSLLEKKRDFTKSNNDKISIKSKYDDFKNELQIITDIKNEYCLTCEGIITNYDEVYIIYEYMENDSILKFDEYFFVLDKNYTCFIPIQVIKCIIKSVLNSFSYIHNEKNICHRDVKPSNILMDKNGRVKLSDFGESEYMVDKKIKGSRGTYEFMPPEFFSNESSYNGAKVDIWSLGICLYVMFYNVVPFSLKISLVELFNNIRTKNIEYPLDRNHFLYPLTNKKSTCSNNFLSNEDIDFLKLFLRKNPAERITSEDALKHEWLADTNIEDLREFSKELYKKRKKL
Chain of Calcium-dependent protein kinase 1 (Plasmodium falciparum (isolate 3D7)) (P62344 whole entry, looked up): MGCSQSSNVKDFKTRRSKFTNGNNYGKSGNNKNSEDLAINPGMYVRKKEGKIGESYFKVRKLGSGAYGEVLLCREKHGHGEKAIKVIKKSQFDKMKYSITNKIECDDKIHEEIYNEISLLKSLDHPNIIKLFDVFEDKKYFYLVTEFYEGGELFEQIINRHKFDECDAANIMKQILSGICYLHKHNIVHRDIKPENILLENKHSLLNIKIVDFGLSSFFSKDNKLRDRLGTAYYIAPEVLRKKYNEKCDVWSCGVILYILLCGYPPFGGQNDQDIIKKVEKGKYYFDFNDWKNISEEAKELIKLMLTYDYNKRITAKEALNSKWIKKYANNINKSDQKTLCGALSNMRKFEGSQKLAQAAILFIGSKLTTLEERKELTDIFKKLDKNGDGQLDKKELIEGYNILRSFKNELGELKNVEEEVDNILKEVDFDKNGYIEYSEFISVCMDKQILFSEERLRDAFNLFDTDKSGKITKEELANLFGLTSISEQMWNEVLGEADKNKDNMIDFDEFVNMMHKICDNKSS
Chain of L-lactate dehydrogenase (Plasmodium falciparum (isolate CDC / Honduras)) (Q27743 whole entry, looked up): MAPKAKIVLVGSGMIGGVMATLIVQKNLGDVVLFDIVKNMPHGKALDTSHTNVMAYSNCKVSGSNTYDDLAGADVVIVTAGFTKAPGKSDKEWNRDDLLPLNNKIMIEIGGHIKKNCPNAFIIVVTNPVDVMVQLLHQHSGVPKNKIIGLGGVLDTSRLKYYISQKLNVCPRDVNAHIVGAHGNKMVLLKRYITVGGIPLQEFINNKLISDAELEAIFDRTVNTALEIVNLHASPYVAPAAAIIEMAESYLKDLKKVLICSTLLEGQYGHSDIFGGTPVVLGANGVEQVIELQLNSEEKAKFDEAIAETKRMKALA
Chain of Calcium-dependent protein kinase 4 (Plasmodium falciparum (isolate 3D7)) (Q8IBS5 whole entry, looked up): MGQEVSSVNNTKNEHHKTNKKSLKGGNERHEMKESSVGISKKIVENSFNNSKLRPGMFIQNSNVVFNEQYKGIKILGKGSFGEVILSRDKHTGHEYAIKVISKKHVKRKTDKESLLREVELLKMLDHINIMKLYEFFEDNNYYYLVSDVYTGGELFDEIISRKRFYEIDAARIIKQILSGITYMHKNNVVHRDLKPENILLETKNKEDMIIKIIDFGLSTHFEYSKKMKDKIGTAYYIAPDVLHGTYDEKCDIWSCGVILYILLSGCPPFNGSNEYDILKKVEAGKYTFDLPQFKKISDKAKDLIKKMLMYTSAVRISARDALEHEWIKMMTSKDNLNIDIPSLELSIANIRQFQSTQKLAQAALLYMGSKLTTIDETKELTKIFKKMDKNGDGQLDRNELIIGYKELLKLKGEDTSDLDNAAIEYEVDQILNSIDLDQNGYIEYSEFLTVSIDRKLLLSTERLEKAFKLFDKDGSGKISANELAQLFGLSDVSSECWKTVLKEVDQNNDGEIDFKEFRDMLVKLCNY
Chain of Plasmodium falciparum protein kinase 6 (PK6, PF3D7_1337100) (Q8IDW1 1-305): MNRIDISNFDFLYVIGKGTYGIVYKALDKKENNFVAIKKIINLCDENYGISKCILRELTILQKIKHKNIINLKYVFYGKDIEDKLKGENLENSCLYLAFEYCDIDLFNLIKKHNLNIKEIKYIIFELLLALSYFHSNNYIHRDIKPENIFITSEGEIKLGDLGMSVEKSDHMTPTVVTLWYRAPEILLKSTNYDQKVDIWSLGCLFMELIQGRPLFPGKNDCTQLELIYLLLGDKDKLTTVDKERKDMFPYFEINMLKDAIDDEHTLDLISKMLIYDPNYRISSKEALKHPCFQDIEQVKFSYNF

One may read the inhibition as the change of the read-out against control, counted positive when it falls. In the case of `Cc1ccc(-c2ccc3c(c2)C=C(C(=O)NCC2CCN(CC4CCN(C(=O)/C=C/c5ccc(Cl)c(Cl)c5)CC4)CC2)CCC3)cc1`, the growth inhibition in assay [1] is 70% (active); in assay [4], 99% (active). The inhibition is 96% (active) in assay [2] and -7% in assay [3]. Also, the outcome in assay [5], in assay [6], in assay [7] and in assay [8] was inactive.
`COc1ccc(Nc2nc(NCc3ccc(-n4ccnc4)cc3)cc(-c3ccc(OC)cc3)n2)cc1`: the growth inhibition in assay [1] is 25%; in assay [4] it was 96% (active). In addition, the inhibition in assay [2] was 8%; in assay [3], -2%. Also, the outcome in assay [5], in assay [6], in assay [7] and in assay [8] was inactive.
In the case of `COc1ccccc1CCNC(=O)c1cnc(N2CCN(c3ccncc3)CC2)c(Cl)c1`, the growth inhibition was 54% (active) in assay [1] and 98% (active) in assay [4]. In addition, the inhibition in assay [2] is 30%; in assay [3] it was 4%. Moreover, the outcome in assay [5], in assay [6], in assay [7] and in assay [8] was inactive.
With `Cc1occc1C(=O)Nc1nc(-c2ccccn2)nc2ccsc12`, the growth inhibition in assay [1] and in assay [4] was 98% (active) in each case. For the same compound, the figures for the inhibition in assay [2] and in assay [3] were 68% (active) and 5%, respectively. For the same compound, the outcome in assay [5], in assay [6], in assay [7] and in assay [8] was inactive.
On to `O=C(COc1ccc(Cl)c(Cl)c1)NCCCCCN1CCCN(C(=O)Nc2ccc(Cl)c(Cl)c2)CC1`, for which the growth inhibition was 7% in assay [1] and 93% (active) in assay [4]. Moreover, the figures for the inhibition in assay [2] and in assay [3] were 29% and 3%, respectively. Moreover, the outcome in assay [5], in assay [6], in assay [7] and in assay [8] was inactive.
On to `Cc1cccc2[nH]c(-c3cccc(-c4ccc(NC(=O)c5ccc(=O)[nH]n5)cc4)c3)nc12`, for which the results for the growth inhibition in assay [1] and in assay [4] were 27% and 101% (active), respectively. For the same compound, the inhibition was 18% in assay [2] and 1% in assay [3]. Moreover, the outcome in assay [5], in assay [6], in assay [7] and in assay [8] was inactive.
In the case of `Cc1cc(-c2ccc(CNCc3ccsc3)cc2)ccc1S(=O)(=O)NCCN1CCCC1`, the values for the growth inhibition in assay [1] and in assay [4] were 49% and 99% (active), respectively. Also, the inhibition in assay [2] was 57% (active); in assay [3], -1%. The outcome in assay [5], in assay [6], in assay [7] and in assay [8] was inactive.
For `N#CCCn1nc(-c2ccc(Cl)cc2)c2c(c1=O)CCCC2`, the growth inhibition in assay [1] is 32%; in assay [4], 94% (active). For the same compound, the inhibition is 0% in assay [2] and -1% in assay [3]. Also, the outcome in assay [5], in assay [6], in assay [7] and in assay [8] was inactive.
On to `O=C(/C=C/c1ccc(F)c(Br)c1)NCCCCCN1CCC(c2c[nH]c3ccccc23)CC1`, for which the growth inhibition was 10% in assay [1] and 92% (active) in assay [4]. For the same compound, the values for the inhibition in assay [2] and in assay [3] were 39% and -7%, respectively. The result in assay [5], in assay [6], in assay [7] and in assay [8] was inactive.
In the case of `CCOc1ccc(-c2nonc2NC(=O)c2ccco2)cc1OCC`, the growth inhibition in assay [1] is 77% (active); in assay [4], 97% (active). For the same compound, the inhibition in assay [2] was 3%; in assay [3], -1%. Also, the outcome in assay [5], in assay [6], in assay [7] and in assay [8] was inactive.
With `COc1ccc(NC(=O)c2ccc3[nH]c(-c4ccc(Cl)cc4)cc3c2)cc1OCCN(C)C`, the growth inhibition was 78% (active) in assay [1] and 100% (active) in assay [4]. Also, the values for the inhibition in assay [2] and in assay [3] were 32% and 2%, respectively. Besides, the outcome in assay [5], in assay [6], in assay [7] and in assay [8] was inactive.
As to `CC(C)NCc1cccc(-c2cccc(NC(=O)c3cccc(Cl)c3)c2)c1`, the figures for the growth inhibition in assay [1] and in assay [4] were 38% and 98% (active), respectively. Further, the inhibition was 36% in assay [2] and -10% in assay [3]. Moreover, the result in assay [5], in assay [6], in assay [7] and in assay [8] was inactive.
For `CCCCNCc1ccc(OCc2cccc(COc3ccc(CNCCCC)cc3)c2)cc1`, the results for the growth inhibition in assay [1] and in assay [4] were 35% and 100% (active), respectively. Further, the inhibition in assay [2] was 98% (active); in assay [3], 5%. The result in assay [5], in assay [6], in assay [7] and in assay [8] was inactive.
`O=C(Nc1ccc(OC2CCN(Cc3ccc(F)cc3)C2)c(Cl)c1)c1ccco1` (stereo not given): the results for the growth inhibition in assay [1] and in assay [4] were 97% (active) and 96% (active), respectively. Moreover, the values for the inhibition in assay [2] and in assay [3] were 9% and -2%, respectively. Moreover, the result in assay [5], in assay [6], in assay [7] and in assay [8] was inactive.
As to `O=C(c1cccc(Cl)c1)N1CCN(c2ccc([N+](=O)[O-])c(NC3CC3)c2)CC1`, the growth inhibition is 79% (active) in assay [1] and 100% (active) in assay [4]. Further, the results for the inhibition in assay [2] and in assay [3] were 11% and 4%, respectively. Also, the result in assay [5], in assay [6], in assay [7] and in assay [8] was inactive.
As for `CC(CN1CCN(C)CC1)C(=O)Nc1cccc(-c2ccc(-c3nc4ccc(F)cc4[nH]3)cc2)c1` (stereo not given), the growth inhibition in assay [1] was 98% (active); in assay [4], 101% (active). The inhibition in assay [2] was 10%; in assay [3], 1%. Further, the outcome in assay [5], in assay [6], in assay [7] and in assay [8] was inactive.
In the case of `CCCCOc1ccc(/C=C/c2ccc(-c3c(C)[nH]c(C)c(Cl)c3=O)s2)cc1`, the figures for the growth inhibition in assay [1] and in assay [4] were 96% (active) and 97% (active), respectively. The inhibition in assay [2] is -4%; in assay [3], -2%. Also, the outcome in assay [5], in assay [6], in assay [7] and in assay [8] was inactive.
With `COc1cc(-c2cnc(N)c(-c3nc4ccccc4[nH]3)c2)cc(OC)c1OC`, the growth inhibition in assay [1] is 57% (active); in assay [4], 101% (active). For the same compound, the inhibition was 59% (active) in assay [2] and 7% in assay [3]. The result in assay [5], in assay [6], in assay [7] and in assay [8] was inactive.
As for `CC(C)(C)c1ccc(C(=O)N2CCC3(CC2)C(=O)N(CC(=O)NCC2CCCO2)CN3c2ccccc2)cc1` (stereo not given), the growth inhibition in assay [1] and in assay [4] was 100% (active) throughout. In addition, the inhibition was 8% in assay [2] and 0% in assay [3]. In addition, the outcome in assay [5], in assay [6], in assay [7] and in assay [8] was inactive.
Turning to `Nc1c2c(nc3ccc(NC(=O)CCCCCc4ccccc4)cc13)CCCC2`, the growth inhibition in assay [1] was 36%; in assay [4], 102% (active). For the same compound, the results for the inhibition in assay [2] and in assay [3] were 32% and 4%, respectively. In addition, the outcome in assay [5], in assay [6], in assay [7] and in assay [8] was inactive.
